According to ChEMBL document CHEMBL4513216, “Probing the Open Global Health Chemical Diversity Library for Multistage-Active Starting Points for Next-Generation Antimalarials” (ACS Infect Dis, 2020):
Out of some 69,000 compounds screened, about 8,600 (12%) showed an effect of 50% or more. Only a selection was taken, and strong results are over-represented in it overall.

tested on: Plasmodium berghei; assay: Screen against P. berghei liver stage (PbLuc), transformed with Luciferase, at 10uM; assay type: functional, HepG2; settings: tested at 10 uM

SMILES	INHIBITION [%]
Cc1cccc(CN2CCn3c(C(=O)N(C)C)cnc3C2)c1	50.9
CSCC(=O)Nc1ncn(Cc2cccc(Br)c2)n1	69.3
Cc1nc(O)cc(C2CCN(C(=O)c3[nH]nc4c3CC(C)CC4)CC2)n1 (configuration not stated)	9.52
O=C1CC(c2cccnc2)c2c(c(C(=O)O)cn2-c2ccccc2F)N1 (configuration not stated)	19.4
CN(Cc1cccs1)C(=O)CN1CCCC(Cn2cncn2)C1 (configuration not stated)	-4.16
CS(=O)(=O)Nc1cnn(Cc2cccc(Cl)c2)c1	29.1
COc1ncc(C2(O)CCN(Cc3c(F)cccc3F)CC2)c(OC)n1	53
CC(C)(C(=O)NCC1CCN(Cc2cccnc2)C1)c1ccccc1 (configuration not stated)	6.66
COc1ccc(C)c(NC(=O)NCc2cccc(N(C)C)n2)c1	-35.2
CN(Cc1ccccc1)c1ncccc1CNC1CCC1	22.5
NC(=O)c1ccc(-n2ccnc2C2CC2)cc1N1CCCC1	36.3
Cc1cccc(CN2C[C@@H]3COC[C@]3(COc3ccc(C#N)cn3)C2)n1	6.8
Cc1ccccc1CNC(C)c1ccc(OCC(=O)NC2CC2)cc1 (configuration not stated)	7.08
COCC(O)CN1CC(C)(C)CN(C(=O)CCc2ccccc2)CC1=O (configuration not stated)	-39.8
CCNc1nc(-c2cccnc2)c(-c2ccnc(N3CCCC3)n2)s1	48.6
O=c1c2c(ncn1CCO)nc1n2CCC1	1.98
OCCNC1CSCCc2ccccc21 (configuration not stated)	-56.6
O=C([C@H]1C[C@H]2OCC[C@H]2N(C(=O)c2ccccn2)C1)N1CCCCO1	22.2
CCCc1noc(CNC2CCCN(Cc3noc(C4CC4)n3)C2)n1 (configuration not stated)	-37.7
Cc1ccc(C(=O)Oc2cc(=O)n3cccc(C)c3n2)cc1	59.8
O=C(NCC1CC[C@@]2(CNCCOC2)O1)c1cnccn1 (some centres not stated)	5.36
Cc1ccc(NC(=O)c2nc3c(s2)CCCN3C(=O)C2CC2)cn1	-0.804
CN(C)C(=O)CN1CCC2(CCN(Cc3nccs3)CC2)C1=O	-21.3
CNc1ncc(CN(C)C(=O)c2cccc(-n3cccn3)c2)cn1	25.8
CN(Cc1nnc2ccccn12)C(=O)CC1CCCCC1	10.7
COCCN1C(=O)[C@@H]2CC[C@H]1CN(C(=O)Cc1ccc(O)c(Cl)c1)C2	-82.7

SMILES	INHIBITION [%]
CCCOc1ccccc1CCCNc1ncnc2oc(C)nc12	83.5
Cc1cccc(COc2ccc(C(C)N)cc2)c1 (configuration not stated)	83
CC(CCc1ncnn1Cc1cccc(Cl)c1)N1CCCC1 (configuration not stated)	49.3
CC(Cn1cccn1)NCc1ccc(OCc2ccncc2)cc1 (configuration not stated)	56.4
Fc1cccnc1N1CCOCC2(CCCN(c3nncs3)C2)C1 (configuration not stated)	12.6
Clc1cc(Cl)cc(OCCN2CCC(n3cncn3)CC2)c1	62.4
O=c1c2c[nH]c(N3CCCC3)nc-2cn1C1CCS(=O)(=O)C1 (configuration not stated)	42.1
Fc1ccc(CN2CC[C@H]3O[C@@H](COCc4cccnc4)CC[C@H]32)cc1	39.2
Cc1ccccc1C(=O)N1C[C@@H]2C(CN(C)CCc3ccccn3)[C@@H]2C1 (some centres not stated)	55.4
Cc1c(NC(=O)NCCO)cccc1OC1CCCC1	-2.27
Cc1cc(C(=O)N(CC(F)(F)F)C2CCOCC2)c(C)o1	15
Cn1cc(C(=O)Nc2ccc(CC(=O)NC3CC3)cc2)nn1	11.3
CSCC(CCO)NC(=O)Nc1ccc(Br)cc1 (configuration not stated)	53.8
CC(C)(C)n1cc(C(=O)N2CCN(Cc3ccncc3)CC2)cn1	24.15
CCOc1cc(C)nc(N2CCN(C(=O)c3ccncc3)CC2)n1	33.8
Cc1nn(C)cc1Cn1c(=O)c(C)nc2ccccc21	-11.4
CNC(=O)CCNC(=O)c1cc(C)n(-c2cccc(OC)c2)c1C	11.2
O=C(Cc1cccc(F)c1)N1CCn2cc(Cn3cccn3)nc2C1	26.4
CC(=O)N1CCC2(CC1)c1ncc(-c3ccccc3)n1CCN2C	43
O=C(c1cnccn1)N1CCC2(CCN(Cc3ccsc3)CC2)CC1	16.4
CNC(=O)c1n[nH]c2c1C(c1cccc3[nH]ccc13)CC(=O)N2 (configuration not stated)	24.4
CCC1(CO)CCCN(Cc2nccn2Cc2ccccc2)C1 (configuration not stated)	-82.2
CC(=O)N1CCC2(CC1)CC(C(C)C)=NO2	25.1
O=C(Cn1cnc2sccc2c1=O)NCCCc1nnc2ccccn12	28.3
COc1ccc(C(C)N2CCC(OC)CC2)cc1Cl (configuration not stated)	42.4
COCCCN(C)C1CCCN(Cc2noc(C3CC3)n2)C1 (configuration not stated)	44.1

SMILES	INHIBITION [%]
CC(C)c1noc(C(C)N2CCN(Cc3cccs3)CC2)n1 (configuration not stated)	15.5
CCCc1noc(CCC(=O)N2CCCC2c2cccc(OC)c2)n1 (configuration not stated)	-34
CN(C)Cc1ccccc1CN(C)C(=O)c1ccoc1	11.1
Cc1cnc(CN(Cc2ccc(C#N)cc2F)C2CCN(C)C2)o1 (configuration not stated)	-40.7
Cc1ccc2c(c1)c(C)cc(=O)n2CCCN	-17
CN(Cc1cn2c(n1)CN(C(=O)CC1CC1)CC2)Cc1ccco1	30.1
COc1ccc(CNC(=O)Nc2cccnc2N2CCCC2)cc1	19.2
Cc1nc(CO[C@H]2CN(C(=O)c3cnoc3C)[C@@H]3COC[C@H]23)cs1	24.9
CNc1nc(C(=O)N2CCC3(CCCN(CCOC)C3=O)C2)cs1 (configuration not stated)	36.2
Cc1ccc(NC(=O)NCCn2cnc(C)c(C)c2=O)cc1F	-16.4
CS(=O)(=O)N1C[C@H]2CCC[C@@]2(COc2ccccn2)C1	33
Cc1cc(C(=O)N2CCC(n3nc(C)cc3C)C2)c2ccc(F)cc2n1 (configuration not stated)	37.3
COc1ccc2c(ccn2CCC(=O)Nc2nc[nH]n2)c1	29.9
Cc1cc(C(=O)N2CCC(O)(Cn3c(C)cc4ccncc43)CC2)on1	9.05
CN(C)CCn1c2c(ccc1=O)CCN(Cc1cnn(C)c1)CC2	-3.26
O=C(CSCC1CC1)N1CCCN(Cc2ccc(F)cc2)CC1	23.9
CCS(=O)(=O)N(C)C1CCN(C(=O)c2ccc(Cl)cc2)CC1	47.4
Cc1ccccc1C(NC(=O)CNC(=O)c1ccoc1C)C(C)C (configuration not stated)	-68.2
CCN1C(=O)CCCC12CCCN(C(=O)c1ccoc1C)C2 (configuration not stated)	32.1
O=C(c1ccnc(N2CCOC(C(F)(F)F)C2)c1)N1CCOCC1 (configuration not stated)	12.7
Fc1cccc(Oc2nccnc2C2CCN(C3CCOCC3)CC2)c1	52.7
Cc1cc(-c2cnc(N3CCCC(C)C3)nc2-c2cccnc2C)on1 (configuration not stated)	64.3
O=C(c1cnc2ccc(F)cc2c1NCc1ccco1)N1CCCC1	37.2
CN1C(=O)C2(CCN(C(=O)c3ccccc3)CC2)c2cc(F)ccc21	39.4
CC(C)c1nnc(CNC2CCCN(Cc3noc(C4CC4)n3)C2)o1 (configuration not stated)	19.5
Cc1ccc(CNC(=O)NC2CCCc3c2cnn3CCO)cn1 (configuration not stated)	53.4

SMILES	INHIBITION [%]
O=S(=O)(NCC1CCOC1)N1CCc2ccccc2C1 (configuration not stated)	27.5
CO[C@@H]1CC[C@@H](NS(=O)(=O)c2cn(C)nc2C)[C@H]1O	33.8
CNC(=O)CN1CCC(OCc2ccc(Cl)c(Cl)c2)CC1	65.6
Cc1cc(C(=O)N2CCC(CCn3cccn3)CC2)c(C)o1	39.5
Cc1cc(C(N)=O)c2c(Br)cccc2n1	53.2
Cc1cc(CC(=O)N2CCc3cc(Br)sc3C2)n[nH]1	-37.6
CN1CCN(C(=O)c2cc(C#N)cn2C)c2ccccc2C1	-59.5
Cc1cccc(NC(=O)c2cnc(C3CCCNC3)cn2)n1 (configuration not stated)	10.4
O=C(N1CCCCC1)N1CCN(CC(O)c2ccc(F)cc2)CC1 (configuration not stated)	9.25
Clc1cc(N2CCN(C3CCOCC3)CC2)nc2[nH]ccc12	5.91
NC(=O)C(NC(=O)c1cc(Cl)c[nH]1)c1ccccc1 (configuration not stated)	52.8
Cc1occc1C(=O)N1CCO[C@H]2[C@@H](Oc3ccccn3)CC[C@@H]21	30.7
Cc1ccnc(NCc2cccc(OCCN3CCOCC3)c2)n1	-21.1
COc1ccc(CC(=O)N2CCCC(Cn3cc(CN)nn3)C2)cc1 (configuration not stated)	12.7
Cc1nc(CN2CC[C@H]3[C@H]2CCN3c2nncs2)cs1	40.8
CN(CCOCC1CC1)C(=O)Nc1ccc([S+](C)[O-])c(F)c1 (configuration not stated)	41.3
c1cn(-c2ccc(N3CCC(NC4CC4)CC3)cc2)cn1	56.2
Cc1ccc(CN2CC[C@H]3OCC[C@@]3(C(=O)N3CCCO3)C2)s1	23.3
CC(C)(C)NC(=O)c1ccc(COCC(F)(F)F)o1	14.2
CSc1ccccc1CN1C[C@@H]2CC[C@H]1CN(Cc1[nH]cnc1C)C2	60.3
COc1ccccc1CN1C(=O)O[C@@H]2CN(CC3CC3)C[C@@H]21	-0.613
CCNC(=O)c1ccc2ccc(N(CC)CC)n2c1	55.6
Cc1c(C(=O)N[C@@H]2CC[C@@H](N3CCCC3)[C@@H]2O)[nH]c2ccc(F)cc12	29.5
Cc1ccc(NC(=O)C2CSCN2C(=O)c2ccncc2)c(C)c1 (configuration not stated)	16.1
